High-throughput results (PubChem)
KCNQ2 pot: potentiators of rat KCNQ2 potassium channel. CHO-K1 KCNQ2, FluxOR thallium flux fluorescence; stronger effect = higher value. B-score at 10 µM. hit rate 0.54% among 310,000. AID 2239;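 active = fluorescence ratio B-score at least 3 SD of library B-scores, with initial fluorescence B-score within 3 of them, cut at about 5.3 in these data; same plate scores as AID 2156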;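 also: B-score of peak minus minimum over baseline fluorescence ratio after K+ and Tl+ stimulus; positive B-score means potentiation of KCNQ2 with more thallium influx and brighter signal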
KCNQ2 block: KCNQ2 (rat) channel inhibition. O88943. CHO-K1 KCNQ2, FluxOR thallium flux, 20 min; stronger effect = lower value. B-score at 10 µM. hit rate 1.1% among 310,000. AID 2156;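 active = fluorescence ratio B-score at most minus 3 library SDs, with starting brightness B-score within 2 library SDs, cut at about -5.5 in these data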
KCNQ2 block conf: confirmation of rat KCNQ2 potassium channel inhibitors. KCNQ2-expressing cells, thallium flux, inhibition; stronger effect = lower value. hit rate 57% among 1,000. AID 493025. activity change, negative = inhibition, % at 10 µM. shares compounds with KCNQ2 block
KCNQ1 spec: KCNQ2 inhibitor that also affects human KCNQ1 channel; shares compounds with KCNQ2 block; KCNQ1-expressing cells, FluxOR thallium flux fluorescence; stronger effect = lower value; activity change, negative = inhibition, % at 10 µM; hit rate 15% among 1,000;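 active = activity change at least 3 SD of negative controls below their mean in both duplicate wells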;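 also: CHO cells stably transfected with KCNQ1 and depolarized by potassium stimulus; peak minus minimum fluorescence over baseline after thallium addition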
Target sequence (P51787 whole entry, looked up): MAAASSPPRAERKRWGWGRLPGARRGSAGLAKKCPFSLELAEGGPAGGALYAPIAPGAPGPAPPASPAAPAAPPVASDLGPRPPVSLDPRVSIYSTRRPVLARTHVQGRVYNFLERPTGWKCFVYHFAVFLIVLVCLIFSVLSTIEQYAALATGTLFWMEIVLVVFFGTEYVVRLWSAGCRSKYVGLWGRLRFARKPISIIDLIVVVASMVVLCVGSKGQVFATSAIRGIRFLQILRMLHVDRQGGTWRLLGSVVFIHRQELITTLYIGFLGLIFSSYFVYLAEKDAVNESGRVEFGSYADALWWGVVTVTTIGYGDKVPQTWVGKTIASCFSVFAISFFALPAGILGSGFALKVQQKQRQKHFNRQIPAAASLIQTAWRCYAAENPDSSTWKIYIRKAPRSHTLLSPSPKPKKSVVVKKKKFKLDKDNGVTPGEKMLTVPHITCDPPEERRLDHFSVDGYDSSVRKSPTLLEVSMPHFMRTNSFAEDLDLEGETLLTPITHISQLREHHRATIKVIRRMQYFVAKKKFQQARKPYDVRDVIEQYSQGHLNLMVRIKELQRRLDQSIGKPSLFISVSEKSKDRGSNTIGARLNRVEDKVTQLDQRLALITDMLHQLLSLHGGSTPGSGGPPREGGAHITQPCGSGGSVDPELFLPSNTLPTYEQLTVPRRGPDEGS
CHO parental ctr: counter-screen for KCNQ2 inhibitors: effect in parental CHO cells; shares compounds with KCNQ2 block; thallium flux counter-screen; stronger effect = lower value; activity change, % at 10 µM; hit rate 14% among 1,000; AID 493029
KCNQ2 inh confirm: blocks rat KCNQ2 current in automated patch clamp; shares compounds with KCNQ2 block; KCNQ2-expressing cells; calls only at 10 µM; hit rate 49% among 550
Numbers stand for hits; i = inactive; nt = not tested or not shown; + = active, no number. In the library only some 1.6% were active in any assay of this set; here they are far more common. Unless noted, no rule for the calls is given here.

SMILES | KCNQ2 pot | KCNQ2 block | KCNQ2 block conf | KCNQ1 spec | CHO parental ctr | others
CCOC(=O)N1CCN(c2nc3ccccc3nc2C(C#N)C(=O)NCCc2ccccc2)CC1 (configuration not stated) | i | -8.7 | i | i | i
Cc1cccc2cc(CN(Cc3ccco3)C(=O)Nc3cccc(C#N)c3)c(Cl)nc12 | nt | i | nt | nt | nt
CN(C)c1ccc(S(=O)(=O)N2CCCCC2)cc1NC(=O)CN1C(=O)NC2(CCCC2)C1=O | nt | i | nt | nt | nt
O=C(NCc1cccnc1)c1ccc(S(=O)(=O)N2CCCCCC2)cc1 | nt | i | nt | nt | nt
O=C(OCc1ccc(Cl)c(Cl)c1)c1ccccn1 | i | i | nt | nt | nt
CCN(CC)S(=O)(=O)c1cc(NC(=O)CSc2nccn2C)ccc1C | nt | i | nt | nt | nt
O=S(=O)(c1ccc2ccccc2c1)N(CC(O)COCc1ccco1)c1ccccc1 (configuration not stated) | i | -8.9 | -20% | i | i | KCNQ2 inh confirm=+
COC(=O)/C(=C\Nc1ccc(Cl)c2ccccc12)c1ncc(C(F)(F)F)cc1Cl | i | -8.4 | -18% | i | i | KCNQ2 inh confirm=i
COC(=O)c1c(-c2ccc(Br)cc2)csc1NC(=O)Cc1ccc(OC)c(OC)c1 | nt | i | nt | nt | nt
COc1ccc(-c2c[n+]3c4n2CCCCC4=C(c2ccc(Br)cc2)C3)cc1 | i | -8.7 | -33% | i | i | KCNQ2 inh confirm=i
Cc1cc(C)c(N=C2CCCN2Cc2ccccc2)c(C#N)c1 | i | -8.8 | -32% | i | i | KCNQ2 inh confirm=+
CC(C)CC(=O)Nc1nnc(SCC(=O)Nc2nccs2)s1 | i | i | nt | nt | nt
CC1CCN(c2ccccc2NC(=O)c2ccc(F)cc2)CC1 | i | -9.3 | -17% | i | i | KCNQ2 inh confirm=i
C=CCn1c(N)cc(=O)nc1SC(C)C(=O)Nc1ccc(C(=O)OCC)cc1 (configuration not stated) | i | i | nt | nt | nt
CC(C)CC1c2[nH]c3ccccc3c2CCN1C(=O)CCC(=O)N(C)C (configuration not stated) | nt | i | nt | nt | nt
CCCCn1c(N)c(N(CCOC)C(=O)CN(C)S(=O)(=O)c2ccc(F)cc2)c(=O)[nH]c1=O | i | i | nt | nt | nt
CCOc1ccc2c(c1)-c1c(ssc1=S)C(C)(C)N2C | i | -7 | i | i | i
Cc1nc(N2CCOCC2)c2cc(-c3ccccc3)sc2n1 | nt | i | nt | nt | nt
CCN(CC)CCn1c(NCc2ccco2)nc2ccccc21 | i | i | nt | nt | nt
O=C(OCC(=O)N(C1CCCCC1)C1CCCCC1)c1ccccc1O | i | -7.3 | -36% | i | i | KCNQ2 inh confirm=+
CC(Sc1nnc(-c2cccs2)n1Cc1ccccc1)C(=O)NCc1ccc2c(c1)OCO2 (configuration not stated) | i | -9.8 | i | i | i
CCOC(=O)c1sc(NC(=O)c2ccncc2)c(C#N)c1C | i | i | nt | nt | nt
Cc1ccc(-c2nc(-c3nccc4ccccc34)oc2-c2ccccc2)cc1 | i | -9.2 | -28% | i | i | KCNQ2 inh confirm=i
CC1CC(C)CN(C(=O)C(Cc2ccccc2)NC(=O)c2ccccc2)C1 (configuration not stated) | i | -7 | i | i | i
COc1cccc(N/C(C)=C/C(=O)c2ccc(Br)cc2)c1 | i | -7.6 | -41% | -47% | -33% | KCNQ2 inh confirm=i
SMILES | KCNQ2 pot | KCNQ2 block | KCNQ2 block conf | KCNQ1 spec | CHO parental ctr | others
Cc1cccc(/N=C/c2nc(-c3ccccc3Br)oc2O)n1 | nt | i | nt | nt | nt
N#Cc1ccccc1OCC(=O)N(Cc1nnc(-c2ccccc2Cl)o1)C1CC1 | i | i | nt | nt | nt
COc1ccccc1CNC(=O)c1sccc1C | nt | i | nt | nt | nt
C/C=C/c1ccc(OCC(=O)NCc2ccccc2OC)c(OC)c1 | i | -6.7 | i | i | i
Cc1cccc(Oc2cc(NC(=O)c3ccccc3)cc([N+](=O)[O-])c2)c1 | i | -7.3 | i | i | i
COCCNc1oc(Cc2cccc3ccccc23)nc1C#N | i | i | nt | nt | nt
CN(c1ccccc1)c1nc(N)c([N+](=O)[O-])c(NCCO)n1 | nt | i | nt | nt | nt
Cc1ccc(S(=O)(=O)N2CCC(C(=O)OCc3ccc([N+](=O)[O-])cc3)CC2)cc1 | nt | i | nt | nt | nt
O=S(=O)(Nc1ccc(S(=O)(=O)Nc2ncccn2)cc1)c1ccc(Cl)cc1 | i | i | nt | nt | nt
CCOc1cc(C)c(C(C)C)cc1S(=O)(=O)N1CC(C)OC(C)C1 (configuration not stated) | i | i | nt | nt | nt
Cc1cc(NC(=O)C(C)SCC(=O)OCC(=O)N(C)c2ccccc2)no1 (configuration not stated) | nt | i | nt | nt | nt
O=C(NC(=S)NCc1ccccc1)c1cccc(Cl)c1 | nt | i | nt | nt | nt
CCOC(=O)c1c(-c2ccc(OC)cc2)csc1NC(=O)CSc1ccccc1 | nt | i | nt | nt | nt
CC1(C)Cc2c(cnn2-c2ccccc2)C(NC(=O)CCCN2CCCCC2=O)C1 (configuration not stated) | nt | i | nt | nt | nt
OCCN1CCN(C2Cc3cc(Cl)ccc3Sc3ccc(Cl)cc32)CC1 (configuration not stated) (tested in a mixture with another compound) | nt | i | nt | nt | nt
Cc1ccc(S(=O)(=O)c2nc(-c3ccccc3Cl)oc2N(C)C)cc1 | nt | i | nt | nt | nt
Cc1cc(OCC(=O)N(C)C2CCCCC2)cc(C)c1Cl | i | -7.4 | -43% | -46% | -38% | KCNQ2 inh confirm=+
O=C1NC2(CCCCC2)C(=O)N1Cc1ccc([N+](=O)[O-])cc1 | nt | i | nt | nt | nt
COCCCNC(=O)c1cc2c(=O)n3cc(C)ccc3nc2nc1NCC1CCCO1 (configuration not stated) | i | i | nt | nt | nt
CC(C)Cc1nc(SCC(=O)N2CCOCC2)c2c(=O)n(C)c(=O)n(C)c2n1 | i | i | nt | nt | nt
COc1ccccc1CNC(=O)c1ccc2c(=O)n3c(nc2c1)CCCCC3 | i | i | nt | nt | nt
O=C1OCCN1c1c(-c2ccccc2)c(-c2cccs2)nc2c(-c3ccccc3)cccc12 | nt | i | nt | nt | nt
CC(OC(=O)C1=COCCO1)C(=O)NC(C)c1ccc(Cl)cc1Cl (configuration not stated) | nt | i | nt | nt | nt
O=C(O)C1C2CCC(O2)C1C(=O)Nc1ccccc1Br (configuration not stated) | nt | i | nt | nt | nt
O=C(CN(Cc1ccccc1F)S(=O)(=O)c1ccc(Cl)cc1)NCC1CCCO1 (configuration not stated) | nt | i | nt | nt | nt
SMILES | KCNQ2 pot | KCNQ2 block | KCNQ2 block conf | KCNQ1 spec | CHO parental ctr | others
C=C(C)C1CC=C(C)/C(=N/NC(=O)COc2cccc(C)c2)C1 (configuration not stated) | i | i | nt | nt | nt
CN(Cc1ccccc1)C(=O)NC1CCCCC1 | nt | i | nt | nt | nt
O=C(COC(=O)CCSc1ccc(Cl)cc1)NCc1ccccc1Cl | i | i | nt | nt | nt
COc1cc(NC(=S)N2CCCCC2C)c(OC)cc1Cl (configuration not stated) | nt | i | nt | nt | nt
Cc1ccc(CN2CCN(/N=C/c3ccc(C)s3)CC2)c(C)c1 | i | -7.91 | i | i | i
O=C(COC(=O)C1(c2ccc(Cl)cc2)CCCC1)Nc1ncc(C(F)(F)F)cc1Cl | nt | i | nt | nt | nt
CC(=O)Oc1c(C(=O)c2nnc(C)o2)c(=O)n(C)c2ccccc12 | i | i | nt | nt | nt
CN(C)S(=O)(=O)c1cccc(NC(=O)c2ccc(OC(F)(F)F)cc2)c1 | i | i | nt | nt | nt
Cc1cc(C)nc(NC(=O)c2cc(-c3ccc4c(c3)OCO4)nc3ccccc23)c1 | i | -7.7 | -32% | i | i | KCNQ2 inh confirm=+
